# Experiments:
# Settings in all cases: concentration: 1 μM,replicates: in singlicate; n = 1
# NIM1 = system: T1, NIM1
# T1 construct: gene MGC42105
# NLK = system: NLK
# OSR1 = system: T2, OSR1
# T2 construct: gene OXSR1
# PAK1 = system: PAK1
# PAK2 = system: PAK2
# PAK3 = system: PAK3
# PAK4 = system: PAK4
# PAK6 = system: PAK6
# PAK7 = system: PAK7
# PCTK1 = system: T3, PCTK1
# T3 construct: gene CDK16
# PCTK2 = system: T4, PCTK2
# T4 construct: gene CDK17
# PCTK3 = system: T5, PCTK3
# T5 construct: gene CDK18
# PDGFRA = system: PDGFRA
# PDGFRB = system: PDGFRB
# PDPK1 = system: PDPK1
# PFTAIRE2 = system: PFTAIRE2
# PFTK1 = system: T6, PFTK1
# T6 construct: gene CDK14
# PHKG1 = system: PHKG1
# PHKG2 = system: PHKG2
# PIK3C2B = system: PIK3C2B
# 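Note: KINOMEscan kinase panel screen.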
SMILES,%Inh (NIM1),%Inh (NLK),%Inh (OSR1),%Inh (PAK1),%Inh (PAK2),%Inh (PAK3),%Inh (PAK4),%Inh (PAK6),%Inh (PAK7),%Inh (PCTK1),%Inh (PCTK2),%Inh (PCTK3),%Inh (PDGFRA),%Inh (PDGFRB),%Inh (PDPK1),%Inh (PFTAIRE2),%Inh (PFTK1),%Inh (PHKG1),%Inh (PHKG2),%Inh (PIK3C2B)
C[C@H]1Oc2cc(cnc2N)-c2c(nn(C)c2C#N)CN(C)C(=O)c2ccc(F)cc21,0%,5%,0%,8%,9%,36%,14%,2%,11%,0%,1%,29%,0%,10%,41%,10%,12%,54%,100%,0%
Cc1ccc(-n2nc(C(C)(C)C)cc2NC(=O)Nc2ccc(OCCN3CCOCC3)c3ccccc23)cc1 [GW839464],0%,,0%,0%,0%,35%,10%,12%,0%,0%,13%,2%,0%,87%,0%,0%,2%,0%,8%,0%
C[C@@H](Oc1cc(-c2cnn(C3CCNCC3)c2)cnc1N)c1c(Cl)ccc(F)c1Cl,8%,0%,36%,12%,9%,0%,12%,0%,0%,25%,4%,6%,23%,0%,14%,1%,0%,24%,7%,10%
Cc1n[nH]c2ccc(-c3cc(OC[C@@H](N)Cc4ccccc4)cnc3-c3ccoc3)cc12.O=C(O)C(F)(F)F.O=C(O)C(F)(F)F [GSK507358],20%,3%,12%,88%,40%,27%,0%,3%,56%,4%,0%,0%,0%,50%,0%,0%,9%,0%,0%,0%
Cc1occc1-c1nc(N)c(OC[C@@H](N)Cc2c[nH]c3ccccc23)cc1-c1cc2c(C)n[nH]c2cn1 [GSK1660450],74%,17%,13%,97.8%,86%,75%,0%,11%,9%,10%,0%,0%,0%,49%,0%,100%,45%,84%,11%,0%
Cc1cc(C(=O)Nc2ccc(Oc3ccc4nc(NC(=O)C5CC5)cn4n3)cc2)nn1-c1ccccc1,0%,2%,0%,0%,0%,3%,0%,15%,0%,0%,17%,4%,97.7%,100%,8%,0%,0%,49%,0%,0%
CCN(CC)CCOc1ccc(Nc2ncc3cc(-c4c(Cl)cccc4Cl)c(=O)n(C)c3n2)cc1 [SB-601273],96.4%,99.3%,16%,82%,17%,47%,53%,41%,,0%,24%,0%,99.8%,100%,0%,19%,0%,0%,30%,85%
Cl.Cl.NC[C@H](CC1CCCCC1)NC(=O)c1cc(Br)c(-c2ccnc3[nH]ccc23)s1 [GSK1581427],22%,0%,20%,38%,36%,81%,12%,28%,42%,3%,0%,0%,22%,75%,0%,63%,28%,20%,19%,0%
COc1ccc(C[C@@H](CN)NC(=O)c2cc(Br)c(-c3ccnc4[nH]ccc34)s2)cc1.Cl.Cl [GSK1389063],13%,0%,34%,78%,62%,93.9%,89%,89%,98.7%,16%,0%,0%,62%,96.3%,32%,3%,16%,45%,24%,0%
Cl.Cl.Nc1nc(-c2ccc3c(N)n[nH]c3c2)cc(N2CCCC(NC(=O)c3ccccc3)C2)n1 (stereo not drawn) [GSK2286775],2%,13%,0%,6%,1%,0%,0%,17%,0%,5%,21%,11%,0%,21%,85%,18%,18%,0%,0%,14%
Cc1cc2cn[nH]c2cc1-c1cccc2c(N)c(C(N)=O)nnc12,27%,0%,48%,24%,10%,85%,16%,12%,0%,26%,14%,26%,34%,18%,0%,29%,0%,26%,0%,0%
Cl.Oc1cc(-c2nc(-c3ccccc3)[nH]c2-c2ccncc2)ccc1Cl [SB-386023],0%,90%,8%,0%,20%,0%,0%,5%,1%,0%,0%,0%,0%,11%,2%,23%,0%,0%,0%,7%
CNC(=O)c1ccccc1Sc1ccc2c(/C=C/c3ccccn3)n[nH]c2c1,8%,100%,0%,9%,8%,0%,2%,10%,40%,,0%,8%,99.9%,100%,0%,14%,2%,16%,0%,0%
NC(=O)c1cc(-c2ccccc2)cc2c(C3CCNCC3)c[nH]c12 [GSK301362],15%,28%,14%,30%,27%,38%,0%,0%,4%,9%,0%,0%,0%,67%,0%,21%,17%,17%,0%,0%
O=C(NCCNc1ccnc(NCc2ccc(F)cc2)n1)c1cc2ccccc2s1 [GSK1379944],0%,88%,11%,15%,20%,0%,0%,57%,0%,8%,0%,14%,0%,86%,15%,7%,11%,0%,0%,0%
Nc1nc(Nc2ccccc2)cc(-c2ccc3c(N)n[nH]c3c2)n1 [GSK2225749],15%,3%,14%,27%,9%,0%,0%,0%,0%,0%,0%,0%,4%,2%,,15%,9%,0%,0%,2%
Cc1ccc2c(-c3ccncc3)c(-c3ccc(F)cc3)nn2c1.Cl [GW461484],13%,91.3%,0%,29%,30%,19%,0%,7%,4%,0%,0%,11%,0%,8%,0%,0%,0%,33%,0%,0%
C=CC(=O)Nc1cc2c(Nc3ccc(F)c(Cl)c3)ncnc2cc1OCCCN1CCOCC1 [GW781483],36%,0%,0%,0%,14%,0%,15%,0%,0%,1%,0%,0%,77%,15%,0%,15%,0%,0%,0%,2%
Cl.Cl.NC[C@H](Cc1ccc(C(F)(F)F)cc1)NC(=O)c1cc(Br)c(-c2ccnc3[nH]ccc23)s1 [GSK1487252],4%,0%,0%,37%,33%,83%,0%,25%,33%,0%,0%,0%,28%,54%,0%,5%,0%,0%,0%,0%
CN(C)CCOc1ccc(-c2cc(-c3c[nH]nc3-c3ccccn3)ccn2)cc1 [GW835314],10%,0%,0%,0%,0%,24%,0%,90%,4%,3%,7%,2%,29%,20%,15%,19%,1%,47%,0%,0%
O=C(NCCCN1CCOC1=O)c1cnc(NCc2cc(Cl)ccc2Cl)nc1NC1CCCC1,2%,17%,0%,9%,17%,0%,18%,16%,2%,0%,0%,13%,0%,30%,28%,0%,7%,0%,13%,4%
CN(C)CC(O)COc1ccc(Nc2nccc(-c3cnn4nc(N5CCOCC5)ccc34)n2)cc1 (stereo not drawn) [GW767488],51%,11%,54%,17%,34%,4%,25%,30%,9%,97.6%,91.9%,52%,56%,60%,0%,16%,46%,38%,81%,43%
C[C@@H]1CCN(C(=O)CC#N)C[C@@H]1N(C)c1ncnc2[nH]ccc12,7%,12%,0%,0%,0%,1%,0%,0%,0%,0%,0%,8%,0%,,0%,0%,21%,15%,13%,0%
CCN(CC)CCCCNc1ncc2cc(-c3c(Cl)cccc3Cl)c(NC(=O)NC(C)(C)C)nc2n1,6%,81%,0%,18%,2%,7%,0%,0%,16%,0%,0%,0%,90.1%,100%,0%,0%,0%,0%,0%,27%
CC(C)N1C(=O)Cc2cc(Nc3ncc(C(F)(F)F)c(NCc4cccc(S(C)(=O)=O)c4)n3)ccc21,51%,0%,5%,8%,0%,19%,7%,6%,25%,0%,20%,7%,36%,71%,0%,6%,14%,0%,26%,3%
CCn1c(-c2nonc2N)nc2c(C#CC(C)(C)O)nc(OCCN)cc21.Cl.Cl [GSK902056],10%,0%,32%,11%,36%,10%,68%,45%,93.4%,2%,0%,0%,0%,4%,0%,0%,0%,0%,0%,0%
CC(C)Nc1cc(-c2ccc3c(N)n[nH]c3c2)nc(N)n1 [GSK2221681],0%,0%,0%,34%,26%,0%,0%,0%,0%,0%,0%,10%,1%,5%,,10%,0%,11%,0%,0%
